Compound activity as filed in PubChem.
Shown are actives, neighbours in structure and some others; about 3.1% of the full set was active somewhere.
BRCT PPI green: qHTS Assay for Inhibitors of BRCT-Phosphoprotein Interaction (Green Fluorophore); Potency, µM (top dose mostly 76.9 µM), for inactives: top-dose activity change, negative = inhibition, actives largely listed as inhibitors; 75,000 compounds, 0.05% hits; BRCA1 BRCT-phosphopeptide binding, green fluorescence polarization; Breast cancer type 1 susceptibility protein (Homo sapiens), P38398; AID 875, 2007;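 also: potency is read from the fitted curve at half-maximal effect; plate controls were peptide without protein for full effect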
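Compounds were incubated for 12 min at room temperature with a complex of 100 nM fluorescein-tagged pBACH1 decapeptide and 250 nM His-tagged BRCT protein. Buffer was phosphate pH 7.3 with EDTA, DTT and Tween 20. Disruption of binding lowers the polarization signal.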
DNA Pol III inh: qHTS Assay for Inhibitors of DNA Polymerase III Holoenzyme System; reconstituted DNA polymerase III holoenzyme replication, biochemical; Potency, µM (highest dose often 57.1 µM), for the others: at the top dose activity change, negative = inhibition; 71,000 compounds, 0.25% hits; AID 603, 2007; also: potency is read from the fitted curve at half-maximal effect; % is scaled to controls: 0 for no effect and ±100 for the full control effect
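Reconstituted *E. coli* holoenzyme (0.35 nM Pol III, 1 nM beta, 154 nM SSB, 2 nM primase) was preincubated with compound for 15 min at RT. Synthesis on 1.4 nM ssM13Gori ran 35 min, then was stopped with PicoGreen/EDTA and read as dsDNA fluorescence.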
Tau fil binding: qHTS Assay for Tau Filament Binding; 71,000 compounds, 2% hits; Potency, µM (top dose mostly 57.1 µM), without a hit: top-dose activity change, negative = inhibition; AID 596, 2007; recombinant tau filaments, thioflavin S fluorescence, 15 h; filaments grown with octadecylsulfate alongside compound;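 also: potency is read from the fitted curve at half-maximal effect; % is scaled to controls: 0 for no effect and ±100 for the full control effect; actives lower thioflavin S fluorescence by blocking filaments or displacing dye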
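Thioflavine S fluorescence (ex 450, em 510 nm) reports filaments formed from 1 uM human tau plus 30 uM ODS over 15 h at 37 C (10 mM HEPES pH 7.4, 100 mM NaCl, 5 mM DTT); compounds displacing dye or blocking filaments lower signal.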
15-hLO inh: qHTS Assay for Inhibitors of 15-hLO (15-human lipoxygenase); purified 15hLO-1, xylenol orange hydroperoxide absorbance; Potency, µM (titrated, usually from 57.1 µM), for the others: at the top dose activity change, negative = inhibition, hits mostly inhibitors; 74,000 compounds, 1.4% hits; AID 887, 2007; also: potency is read from the fitted curve at half-maximal effect; % is scaled to controls: 0 for no effect and ±100 for the full control effect; nearly all actives have a fitted effect of over 55% in size
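Hydroperoxide formed from arachidonic acid (50 uM) by purified human 15hLO-1 (40 nM) oxidizes ferrous iron, and the ferric-xylenol orange complex is read at 573 versus 405 nm. Compounds were preincubated 15 min; reaction ran 6 min at room temperature.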
TsaE inh: qHTS Assay for Inhibitors of YjeE; tRNA threonylcarbamoyladenosine biosynthesis protein TsaE (Escherichia coli (strain …; purified YjeE enzyme, qHTS inhibition assay; AID 605, 2007; Potency, µM; 71,000 compounds, 0.05% hits
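Fluorescence polarization of a BODIPY Texas Red–ADP probe (2 uM) bound to purified YjeE (10 uM) was read after 15 min room-temperature incubation with compounds. Loss of polarization marks inhibitors; ADP serves as titrated control.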
BRCT inh red: qHTS Assay for Inhibitors of BRCT-Phosphoprotein Interaction (Red Fluorophore); 75,000 compounds, 0.03% hits; Potency, µM (highest dose often 76.9 µM), without a hit: at the top dose activity change, negative = inhibition, actives largely listed as inhibitors; BRCT-phosphopeptide binding, red fluorescence polarization; Breast cancer type 1 susceptibility protein (Homo sapiens), P38398; also: % is scaled to controls: 0 for no effect and ±100 for the full control effect
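Fluorescence polarization: 100 nM His-tagged BRCA1 BRCT with 100 nM TAMRA-labelled phospho-BACH1 decapeptide, phosphate buffer pH 7.3 with 150 mM NaCl, DTT, 0.01% Tween 20; 12 min RT. Binding inhibition seen as FP decrease.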
Numbers without * were called inactive; ! = not active in a repeat; [ ] = another dose, or the depositor's remark. Calls follow the shape of the dose curve; as a rule, active = well fitted curve in the direction sought with a large enough effect; inconclusive = small, poorly fitted or top-dose-only effect, or another doubt; inactive = no such curve, though single readings can be large; an effect the other way counts as inactive or inconclusive.

Screening O=C(C[N+]12CN3CN(CN(C3)C1)C2)c1ccc(-c2ccccc2)cc1 returned BRCT PPI green -2.4%[15.4 µM], DNA Pol III inh -7.7%[11.4 µM], Tau fil binding 3.16µM*, 15-hLO inh 23.9%[11.4 µM], TsaE inh inactive and BRCT inh red 0.1%[15.4 µM].
`Cc1ccc(S(=O)(=O)N[C@H](C(=O)O)C(C)C)cc1` gave BRCT PPI green -0.8%[15.4 µM], DNA Pol III inh -6.8%[11.4 µM], Tau fil binding 7.5%[11.4 µM], 15-hLO inh -0.2%[11.4 µM], TsaE inh inactive and BRCT inh red -0.6%[15.4 µM].
For O=C(O)c1ccc(Cl)c(S(=O)(=O)Nc2ccccc2)c1 the results were BRCT PPI green -1.3%, 15-hLO inh -4.0% and BRCT inh red 1.7%.
COc1ccc(N2CCN(C(=O)C(Cc3ccccc3)n3cccc3)CC2)cc1 (stereo not drawn) was read as BRCT PPI green 5.6%, DNA Pol III inh 3.5%, Tau fil binding 12.6µM*, 15-hLO inh 25.1µM*, TsaE inh inactive and BRCT inh red -1.1%.
For Cc1ccc(N=Nc2ccc(N)cc2C)c(S(N)(=O)=O)c1 the results were BRCT PPI green -3.7%[15.4 µM], DNA Pol III inh -4.7%[11.4 µM], Tau fil binding 3.98µM*, 15-hLO inh 3.5%[11.4 µM], TsaE inh inactive and BRCT inh red -1.4%[15.4 µM].
`Cc1cc(NC(=O)Nc2ccc(N(C)C)cc2)c2cc(F)cc(F)c2n1` gave BRCT PPI green -3.1%, DNA Pol III inh 0.3%, Tau fil binding 31.6µM*, 15-hLO inh -4.0%[25.6 µM], TsaE inh inactive and BRCT inh red 0.6%.
For Cn1c(=O)c2c(nc(CN3CCN(c4ccccc4)CC3)n2Cc2ccccc2F)n(C)c1=O the results were BRCT PPI green 1.5%, DNA Pol III inh -5.9%, Tau fil binding -10.7%, 15-hLO inh -5.4%, TsaE inh inactive and BRCT inh red 0.6%.
CNc1ncnc2c1ncn2[C@H]1C[C@@H](OP(=O)(O)O)[C@H](COP(=O)(O)O)O1 was read as BRCT PPI green -2.5%, DNA Pol III inh -3.6%, Tau fil binding -7.6%, 15-hLO inh 4.6%, TsaE inh inactive and BRCT inh red -1.0%.
`CCN1C(=S)SC(=O)C1=C1C=C(C)OC(C)=C1` gave BRCT PPI green 7.7%, DNA Pol III inh -0.3%, Tau fil binding 3.16µM*, 15-hLO inh -6.0%, TsaE inh inactive and BRCT inh red 0.1%.
For NC(=NCCCCCCN=C(N)/N=C(\N)Nc1ccc(Cl)cc1)/N=C(\N)Nc1ccc(Cl)cc1 the results were BRCT PPI green -3.0%[3.08 µM], DNA Pol III inh -5.4%, Tau fil binding 6.31µM*!, 15-hLO inh inconclusive, TsaE inh inconclusive and BRCT inh red -0.1%.
For COc1ccccc1-c1nc(N2CCOCC2)c2ccccc2n1 the results were BRCT PPI green -2.1%, DNA Pol III inh -5.8%, Tau fil binding -17.2%, 15-hLO inh 8.0%, TsaE inh inactive and BRCT inh red 0.2%.
For O=c1nc2s/c(=C\c3ccco3)c(=O)n2nc1Cc1ccc(F)cc1 the results were BRCT PPI green -3.5%, DNA Pol III inh 15.8µM*, Tau fil binding inconclusive, 15-hLO inh inconclusive, TsaE inh inactive and BRCT inh red -5.2%.
For CCNc1ncc2nc(CCc3ccccc3)c(=O)n(C)c2n1 the results were BRCT PPI green 0.4%, DNA Pol III inh 0.8%, Tau fil binding 417.8%, 15-hLO inh 25.1µM*, TsaE inh inactive and BRCT inh red -0.9%.
CN(c1cccc(NC(=O)Nc2cccc(Cl)c2)c1)S(C)(=O)=O was read as BRCT PPI green 0.4%, DNA Pol III inh -1.5%, Tau fil binding 6.0%, 15-hLO inh -8.4%, TsaE inh inactive and BRCT inh red -0.2%.
